PubChem BioAssay
Inconclusive results are not listed. The source made the active and inactive calls. Unless noted, how the calls were made is not given here.

Columns and labels:
[1] = rapamycin-like changes in RPL19A-GFP expression – cell-based, S. cerevisiae, multiplex flow cytometry, primary screen (AID 1862; in the data active means percent of DMSO control GFP below about 86%;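 further: lower values mimic rapamycin by blocking the RPL19A rise seen in DMSO cells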); conditions: S. cerevisiae RPL19A-GFP strain, flow cytometry fluorescence, 3 h; at 10 µM; stronger effect = lower value
[2] = TOR pathway GLN3 branch reporter MEP2-GFP changes – S. cerevisiae, multiplex flow cytometry, primary screen (AID 1867;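 active means GFP response, as percent of the DMSO control, above the screen-wide mean plus 3 SD, about 139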;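 further: median GFP channel fluorescence of barcode-gated MEP2-GFP cells measured by flow cytometry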); conditions: S. cerevisiae MEP2-GFP strain, 3 h, at 10 µM, stronger effect = higher value
[3] = TOR pathway RTG branch CIT2 reporter changes – S. cerevisiae, GFP fusion, multiplex flow cytometry, primary screen (AID 1870;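 active means percent response above a set limit, the screen-wide mean plus 3 SD, cut at about 130% in these data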;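 further: barcoded CIT2-GFP strain pooled with four other GFP strains with rapamycin as positive control; median GFP fluorescence per well over plate mean of DMSO wells so 100% = DMSO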); conditions: S. cerevisiae CIT2-GFP expression, 3 h, at 10 µM, stronger effect = higher value
[4] = TOR pathway LAP4-GFP level changes – S. cerevisiae, multiplex flow cytometry, primary screen (AID 1873;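 active means GFP signal, as percent of the solvent control, above the screen mean plus 3 SD, about 149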); conditions: S. cerevisiae LAP4-GFP expression, 3 h, at 10 µM, stronger effect = higher value
[5] = reduced mouse 2C T cell binding to pMHC/ICAM-1 vesicles – MLPCN validation set, flow cytometry, LFA-1/ICAM-1 modulator project, pilot screen (AID 2523;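 active means response below a set limit, under 55% cells CD8-positive and vesicle-bound, and CD8 cells' 90th-percentile brightness under 279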;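 on vesicle binding response: mean PE anti-B7-1 fluorescence of CD8+ cells relative to row control; 100% = QL9-loaded vesicles with DMSO vehicle in the same plate row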); conditions: 2C mouse CD8+ T cells, at 7 µM, stronger effect = lower value; double positive events: measured here: CD8+/vesicle+ event percentage
[6] = target: Integrin beta-1 (Homo sapiens) + Integrin alpha-4 (Homo sapiens) (UniProt P13612+P05556); experiment: alpha4beta1 integrin LIBS antibody binding reduction – U937 cells, HUTS-21 mAb, flow cytometry, validation set, VLA-4 allosteric modulator project, pilot screen (AID 2674;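 active means inhibition above 50%, about 3 SD of the validation set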;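 further: antibody binding induced by the VLA-4 ligand LDV present at three times its Kd; 0% = LDV ligand with antibody and no compound and 100% = antibody without LDV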); conditions: HUTS-21 LIBS mAb binding, at 6.7 µM, stronger effect = higher value
[7] = target: Beta-adrenergic receptor kinase 1 (Homo sapiens) (UniProt P25098); experiment: GRK2 binders displacing RNA aptamer, biochemical, validation, human GRK2, bead flow cytometry (AID 488806;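 active means aptamer binding inhibition above 30%, about 3 SD of noise from non-fluorescent compounds; inactive means inhibition at or below 30%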); conditions: bead-bound GRK2, FAM-aptamer displacement, at 10 µM, stronger effect = higher value
[8] = target: AP-2 complex subunit beta (Homo sapiens) (UniProt P63010); experiment: beta-arrestin/AP2 interaction blockers – biochemical, validation set, GST-AP2 beads, flow cytometry, pilot screen (AID 504541;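 active means inhibition above 54%, about 3 SD of non-fluorescent compounds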;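 further: AP2 carries R879A mutation and is captured from E. coli lysate; bead-bound FITC arrestin peptide fluorescence measuring arrestin peptide binding to AP2; 0% = DMSO wells and 100% = excess unlabeled arrestin peptide control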); conditions: FITC arrestin peptide, at 10 µM, stronger effect = higher value
[9] = cytosolic pH regulators acting via V-ATPase – S. cerevisiae, pHLuorin, HTS validation (AID 504600; in the data active means response above about 15%;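 further: plate controls were DMSO for no effect and reference compound for full effect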); conditions: V-ATPase proton transport, at 10 µM, stronger effect = higher value
[10] = test system: anti-desmoglein-3 scFv antibody binding to human DSG3; experiment: blockers of pathogenic pemphigus antibody–desmoglein-3 binding – biochemical, validation compound set, bead-based, flow cytometry, pilot screen (AID 588368;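 active means binding below the plate cutoff, the plate median minus 3 SD, with a reading above zero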;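 further: signal is the median channel fluorescence of bead-bound GFP antibody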); conditions: Protein G beads, DSG3-Fc, scFv-GFP binding, at 10 µM, stronger effect = lower value
[11] = test system: Botulinum neurotoxin type F light chain protease (Clostridium botulinum); experiment: Clostridium botulinum type F light chain protease inhibitors, microsphere substrate cleavage, validation (AID 588459); conditions: multiplex microsphere protease substrate cleavage assay, flow cytometry; at 10 µM; stronger effect = higher value
[12] = target: Botulinum neurotoxin type A (Clostridium botulinum) (UniProt P0DPI0); experiment: BoNT/A light chain protease inhibitors, biochemical, multiplex microsphere flow cytometry, validation set (AID 588460); conditions: at 10 µM, stronger effect = higher value
[13] = target: Lethal factor (Bacillus anthracis) (UniProt P15917); experiment: Bacillus anthracis lethal factor inhibition, microsphere flow cytometry protease assay, validation at 10 µM (AID 588461); conditions: multiplex microsphere protease cleavage assay, stronger effect = higher value
[14] = Nile Red efflux blockade in pump-expressing yeast – validation compound set, multiplex, phenotypic, pilot screen (AID 588506;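 active means efflux inhibition above 0.42, the validation set average plus 4 SD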;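 further: Nile Red retained in cells so higher fluorescence means more efflux inhibition; 0 = negative control wells and 1 = enniatin B 25 µM full block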); conditions: S. cerevisiae pump-expressing triplex, Nile Red efflux flow cytometry; at 10 µM; stronger effect = higher value
[15] = target: ATP-binding cassette sub-family B member 6 (Homo sapiens) (UniProt Q9NP58); experiment: blockers of ABCB6-driven porphyrin uptake – K562-ABCB6 cells, flow cytometry, validation set, pilot screen (AID 588550;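 active means inhibition above the screen-wide mean plus 3 SD, about 51%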;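 further: 0% = DMSO wells and 100% = benzethonium chloride 70 µM positive control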); conditions: K562-ABCB6 porphyrin accumulation, 1 h, at 10 µM, stronger effect = higher value
[16] = AML differentiation inducers, ER-HoxA9 marrow cells – cell-based, GFP/MAC1 double positive, flow cytometry, validation set, primary screen (AID 588685;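 active means differentiation response of at least 50%, scaled between solvent and reference control, from cells with both markers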;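 further: compound exposure lasts four days before antibody staining and flow analysis; 0% = DMSO wells and 100% = 5 µM fulvestrant positive control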); conditions: stronger effect = higher value
[17] = calorie-restriction mimetic ROS inhibitors, yeast – validation compound set, pilot screen (AID 2706;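 active means superoxide response below 65% of plate, a cut near 3 SD across the whole screen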;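 further: yeast exposed to compound for one week at 30 degrees C before staining; 100% = mean of all compound wells on the same plate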); conditions: S. cerevisiae aging, superoxide DHE fluorescence; at 10 µM; stronger effect = lower value

Sequence of Botulinum neurotoxin type A (Clostridium botulinum) (P0DPI0 whole entry, looked up): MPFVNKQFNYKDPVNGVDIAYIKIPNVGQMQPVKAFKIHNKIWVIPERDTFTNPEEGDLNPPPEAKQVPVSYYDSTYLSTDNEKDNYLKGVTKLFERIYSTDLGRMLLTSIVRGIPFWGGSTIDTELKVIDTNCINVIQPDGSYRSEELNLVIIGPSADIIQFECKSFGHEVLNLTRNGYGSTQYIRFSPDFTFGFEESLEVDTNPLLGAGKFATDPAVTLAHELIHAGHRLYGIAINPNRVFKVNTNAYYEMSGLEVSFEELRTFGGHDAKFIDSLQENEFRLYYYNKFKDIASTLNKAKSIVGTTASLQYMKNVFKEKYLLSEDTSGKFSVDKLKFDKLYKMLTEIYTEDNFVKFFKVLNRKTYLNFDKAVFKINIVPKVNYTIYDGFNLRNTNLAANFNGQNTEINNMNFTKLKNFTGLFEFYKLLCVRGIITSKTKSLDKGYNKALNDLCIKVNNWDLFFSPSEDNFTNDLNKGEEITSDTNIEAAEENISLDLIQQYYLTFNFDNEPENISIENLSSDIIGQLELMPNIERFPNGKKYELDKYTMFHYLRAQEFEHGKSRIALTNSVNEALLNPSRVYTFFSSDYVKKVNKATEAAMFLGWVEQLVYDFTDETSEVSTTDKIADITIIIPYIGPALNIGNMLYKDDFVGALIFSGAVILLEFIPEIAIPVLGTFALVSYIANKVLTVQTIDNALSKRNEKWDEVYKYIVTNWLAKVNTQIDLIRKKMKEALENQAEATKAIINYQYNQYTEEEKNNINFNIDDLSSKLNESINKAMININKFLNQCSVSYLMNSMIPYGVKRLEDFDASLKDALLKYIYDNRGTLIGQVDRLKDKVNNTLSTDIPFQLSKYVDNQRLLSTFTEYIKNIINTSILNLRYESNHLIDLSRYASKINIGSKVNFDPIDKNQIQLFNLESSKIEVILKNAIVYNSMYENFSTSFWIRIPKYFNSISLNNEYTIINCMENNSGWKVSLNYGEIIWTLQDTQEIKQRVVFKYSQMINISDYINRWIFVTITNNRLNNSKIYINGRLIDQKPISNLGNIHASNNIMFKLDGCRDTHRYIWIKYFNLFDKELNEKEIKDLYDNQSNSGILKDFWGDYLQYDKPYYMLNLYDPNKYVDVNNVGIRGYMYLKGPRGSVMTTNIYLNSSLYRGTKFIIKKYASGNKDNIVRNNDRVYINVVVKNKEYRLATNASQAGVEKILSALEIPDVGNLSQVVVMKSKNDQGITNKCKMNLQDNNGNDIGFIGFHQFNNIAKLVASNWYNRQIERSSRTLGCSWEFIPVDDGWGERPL
Sequence of ATP-binding cassette sub-family B member 6 (Homo sapiens) (Q9NP58 whole entry, looked up): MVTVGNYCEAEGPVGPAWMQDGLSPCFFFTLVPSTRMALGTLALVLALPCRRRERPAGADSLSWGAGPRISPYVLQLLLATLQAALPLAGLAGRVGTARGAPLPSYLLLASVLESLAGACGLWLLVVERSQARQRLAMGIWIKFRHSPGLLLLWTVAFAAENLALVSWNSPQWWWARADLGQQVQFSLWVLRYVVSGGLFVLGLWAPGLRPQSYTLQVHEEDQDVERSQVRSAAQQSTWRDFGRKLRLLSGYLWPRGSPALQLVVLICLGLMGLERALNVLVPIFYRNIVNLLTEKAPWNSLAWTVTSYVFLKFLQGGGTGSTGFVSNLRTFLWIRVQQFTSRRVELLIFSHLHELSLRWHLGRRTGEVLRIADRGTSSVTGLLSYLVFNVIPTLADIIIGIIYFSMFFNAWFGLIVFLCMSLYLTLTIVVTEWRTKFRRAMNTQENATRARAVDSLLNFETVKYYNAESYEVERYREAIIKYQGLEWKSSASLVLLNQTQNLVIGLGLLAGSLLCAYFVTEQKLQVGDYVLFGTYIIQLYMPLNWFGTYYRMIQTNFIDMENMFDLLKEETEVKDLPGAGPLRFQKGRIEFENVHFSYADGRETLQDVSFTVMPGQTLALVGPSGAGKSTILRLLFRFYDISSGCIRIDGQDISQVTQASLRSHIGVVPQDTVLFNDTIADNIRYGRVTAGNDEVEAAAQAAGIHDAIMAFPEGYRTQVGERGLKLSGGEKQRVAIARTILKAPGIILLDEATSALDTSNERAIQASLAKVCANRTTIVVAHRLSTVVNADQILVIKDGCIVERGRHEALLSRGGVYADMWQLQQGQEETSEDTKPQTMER
Sequence of AP-2 complex subunit beta (Homo sapiens) (P63010 whole entry, looked up, one chain of several): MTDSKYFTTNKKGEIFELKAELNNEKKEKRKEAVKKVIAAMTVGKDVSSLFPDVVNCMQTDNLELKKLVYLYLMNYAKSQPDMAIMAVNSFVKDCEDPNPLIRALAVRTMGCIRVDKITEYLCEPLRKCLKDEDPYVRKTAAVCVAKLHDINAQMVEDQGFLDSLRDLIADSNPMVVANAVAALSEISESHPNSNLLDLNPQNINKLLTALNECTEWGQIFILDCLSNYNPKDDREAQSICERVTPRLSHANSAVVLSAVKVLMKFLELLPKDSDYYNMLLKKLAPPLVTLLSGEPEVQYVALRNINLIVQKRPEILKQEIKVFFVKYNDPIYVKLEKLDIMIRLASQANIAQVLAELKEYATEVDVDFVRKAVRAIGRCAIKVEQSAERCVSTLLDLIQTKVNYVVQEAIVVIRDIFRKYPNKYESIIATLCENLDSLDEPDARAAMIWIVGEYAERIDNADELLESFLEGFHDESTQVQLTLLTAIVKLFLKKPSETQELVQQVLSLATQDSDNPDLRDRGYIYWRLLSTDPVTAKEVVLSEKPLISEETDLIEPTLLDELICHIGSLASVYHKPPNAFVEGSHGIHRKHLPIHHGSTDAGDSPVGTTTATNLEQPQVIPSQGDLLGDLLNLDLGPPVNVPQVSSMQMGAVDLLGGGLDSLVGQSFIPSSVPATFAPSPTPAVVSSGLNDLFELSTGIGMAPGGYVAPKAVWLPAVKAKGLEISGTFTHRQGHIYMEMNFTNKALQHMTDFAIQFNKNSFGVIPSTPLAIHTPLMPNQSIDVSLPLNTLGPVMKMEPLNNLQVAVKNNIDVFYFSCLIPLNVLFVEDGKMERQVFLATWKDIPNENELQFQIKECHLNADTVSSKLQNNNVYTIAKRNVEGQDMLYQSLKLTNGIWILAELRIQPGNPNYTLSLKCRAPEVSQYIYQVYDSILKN
Sequence of Lethal factor (Bacillus anthracis) (P15917 whole entry, looked up): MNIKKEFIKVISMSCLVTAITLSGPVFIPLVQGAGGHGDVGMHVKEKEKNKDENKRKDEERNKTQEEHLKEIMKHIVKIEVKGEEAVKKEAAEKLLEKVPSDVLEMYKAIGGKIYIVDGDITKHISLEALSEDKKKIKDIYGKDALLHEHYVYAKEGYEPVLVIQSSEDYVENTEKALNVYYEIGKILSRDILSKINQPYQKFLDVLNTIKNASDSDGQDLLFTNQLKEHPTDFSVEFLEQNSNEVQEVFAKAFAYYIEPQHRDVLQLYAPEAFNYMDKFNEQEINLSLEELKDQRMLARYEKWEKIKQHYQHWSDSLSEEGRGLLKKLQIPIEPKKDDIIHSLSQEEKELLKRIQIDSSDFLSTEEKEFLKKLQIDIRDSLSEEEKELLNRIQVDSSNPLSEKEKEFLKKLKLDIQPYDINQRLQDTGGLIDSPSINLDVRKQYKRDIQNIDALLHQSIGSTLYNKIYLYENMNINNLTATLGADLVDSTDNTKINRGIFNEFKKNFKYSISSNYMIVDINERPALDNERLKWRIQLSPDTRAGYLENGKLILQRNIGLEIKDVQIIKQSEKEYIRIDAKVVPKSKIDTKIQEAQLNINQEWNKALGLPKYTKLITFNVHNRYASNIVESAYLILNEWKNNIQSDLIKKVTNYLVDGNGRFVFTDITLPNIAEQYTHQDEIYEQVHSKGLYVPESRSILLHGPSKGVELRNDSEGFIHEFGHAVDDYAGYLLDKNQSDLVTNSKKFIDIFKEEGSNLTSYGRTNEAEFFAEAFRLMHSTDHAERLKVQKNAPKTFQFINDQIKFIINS
Sequence of Beta-adrenergic receptor kinase 1 (Homo sapiens) (P25098 whole entry, looked up): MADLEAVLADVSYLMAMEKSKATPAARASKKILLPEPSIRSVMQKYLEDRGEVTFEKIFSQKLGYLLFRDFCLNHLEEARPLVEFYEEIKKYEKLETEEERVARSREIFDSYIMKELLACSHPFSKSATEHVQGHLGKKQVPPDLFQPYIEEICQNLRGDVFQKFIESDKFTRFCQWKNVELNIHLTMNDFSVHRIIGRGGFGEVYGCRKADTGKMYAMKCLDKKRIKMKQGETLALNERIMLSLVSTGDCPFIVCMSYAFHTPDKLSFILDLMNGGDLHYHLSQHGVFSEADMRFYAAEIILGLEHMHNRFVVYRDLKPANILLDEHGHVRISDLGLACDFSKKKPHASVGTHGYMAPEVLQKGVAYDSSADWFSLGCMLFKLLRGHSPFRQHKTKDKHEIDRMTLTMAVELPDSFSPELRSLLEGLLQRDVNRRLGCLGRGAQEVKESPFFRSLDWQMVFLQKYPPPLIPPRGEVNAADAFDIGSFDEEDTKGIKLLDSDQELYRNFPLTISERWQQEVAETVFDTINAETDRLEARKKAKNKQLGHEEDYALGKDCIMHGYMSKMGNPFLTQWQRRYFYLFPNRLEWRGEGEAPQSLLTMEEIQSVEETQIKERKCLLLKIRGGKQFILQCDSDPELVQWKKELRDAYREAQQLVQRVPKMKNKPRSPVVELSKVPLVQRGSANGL

Row | SMILES | percent of DMSO control GFP [1] | GFP response vs DMSO [2] | percent response of DMSO control [3] | GFP response vs DMSO [4] | double positive events [5] [%] | vesicle binding response [5] | inhibition [6] | aptamer binding inhibition [7] | inhibition [8] | response [9] | binding (% of control) [10] | inhibition [11] | inhibition [12] | inhibition [13] | efflux inhibition (fraction of control) [14] | inhibition [15] | differentiation response [16] | superoxide response (% of plate) [17]
1 | CN1C(=O)CN=C(c2ccc(Cl)cc2)c2cc(Cl)ccc21 | 99% (inactive) | 100% (inactive) | 95.4% (inactive) | 103% (inactive) | 62.8 | 174% (inactive) | 9.92% (inactive) | -1% (inactive) | -0.45% (inactive) | 4.65% (inactive) | 96.8% (inactive) | 3.6% (inactive) | 0.8% (inactive) | -3.5% (inactive) | 0.27 (inactive) | 7% (inactive) | 1.22% (inactive) | –
2 | CC[C@@H](CO)NC(=O)[C@@H]1C=C2c3cccc4c3c(cn4C)C[C@H]2N(C)C1 | 103% (inactive) | 103% (inactive) | 99.8% (inactive) | 90.3% (inactive) | 59.1 | 158% (inactive) | 8.15% (inactive) | 2% (inactive) | 0.36% (inactive) | -0.46% (inactive) | 104% (inactive) | – | – | -6.6% (inactive) | 0.56 (active) | 7% (inactive) | 1.41% (inactive) | 108% (inactive)
3 | S=C1NCCN1 | 99.1% (inactive) | 109% (inactive) | 97.9% (inactive) | 102% (inactive) | 65.7 | 186% (inactive) | 6.29% (inactive) | 3% (inactive) | 24.8% (inactive) | -0.28% (inactive) | 98% (inactive) | – | – | – | 0.63 (active) | 14% (inactive) | -0.2% (inactive) | 98.2% (inactive)
4 | Cc1ccc(/C=C2/C(=O)NC(=O)N(C)C2=O)cc1 | 97.4% (inactive) | 96.9% (inactive) | 95.9% (inactive) | 97.4% (inactive) | 53.7 | 135% (inactive) | 20.3% (inactive) | 5% (inactive) | -0.14% (inactive) | -4.11% (inactive) | 97.8% (inactive) | 0.6% (inactive) | 1.8% (inactive) | 6.7% (inactive) | 0.22 (inactive) | 6% (inactive) | -0.2% (inactive) | 101% (inactive)
5 | O=C(CCCN1CCC2(CC1)C(=O)NCN2c1ccccc1)c1ccc(F)cc1 | 98.9% (inactive) | 95.7% (inactive) | 102% (inactive) | 110% (inactive) | 62.6 | 187% (inactive) | 8.25% (inactive) | -1% (inactive) | -9.7% (inactive) | 1.45% (inactive) | 103% (inactive) | – | – | 0.5% (inactive) | 0.12 (inactive) | -1% (inactive) | 3.88% (inactive) | 85.3% (inactive)
6 | Cc1cc(Cl)ccc1OCC(=O)O | 96.8% (inactive) | 93.8% (inactive) | 109% (inactive) | 105% (inactive) | 60.3 | 188% (inactive) | 7.22% (inactive) | -4% (inactive) | -8.4% (inactive) | -14.2% (inactive) | 111% (inactive) | -6.1% (inactive) | -0.1% (inactive) | 2.4% (inactive) | -0.35 (inactive) | 10% (inactive) | -24.4% (inactive) | 108% (inactive)
7 | CCN(CC)C(=O)N[C@H]1C[C@@H]2c3cccc4[nH]cc(c34)C[C@H]2N(C)C1 | 101% (inactive) | 107% (inactive) | 101% (inactive) | 94% (inactive) | 62.5 | 197% (inactive) | -11.9% (inactive) | -2% (inactive) | 28.7% (inactive) | -1.97% (inactive) | 101% (inactive) | -2.6% (inactive) | -1.3% (inactive) | -36% (inactive) | 0.36 (inactive) | -252% (inactive) | 21.8% (inactive) | –
8 | COC1=CC(=O)OC(/C=C/c2ccccc2)C1 (configuration not stated) | 102% (inactive) | 105% (inactive) | 105% (inactive) | 104% (inactive) | 56.3 | 194% (inactive) | 13.8% (inactive) | -1% (inactive) | 47% (inactive) | -10.4% (inactive) | 106% (inactive) | 3.9% (inactive) | 1.1% (inactive) | 5.6% (inactive) | 0.06 (inactive) | 4% (inactive) | 22.4% (inactive) | 101% (inactive)
9 | C[C@H]1CCC/C=C/C2C[C@H](O)CC2[C@H](O)/C=C/C(=O)O1 (some centres not stated) | 106% (inactive) | 111% (inactive) | 99.7% (inactive) | 100% (inactive) | 62.5 | 166% (inactive) | 0.25% (inactive) | 1% (inactive) | – | -4.42% (inactive) | 85.8% (inactive) | 4% (inactive) | -0.8% (inactive) | 2.7% (inactive) | 0.31 (inactive) | 17% (inactive) | 32% (inactive) | 92.8% (inactive)
